Out of some 350,000 compounds screened, about 31,000 (8.9%) were called active. Inconclusive results (about 15%) are left out. Only a selection was taken, and actives are over-represented in it overall. Values without a mark were called inactive. Calls come from the whole dose curve; as a rule, active = well fitted inhibition curve with a large enough effect; inconclusive = small, poorly fitted or top-dose-only effect; inactive = no such curve, though single readings can be large or run the other way.
Each molecule was assayed against Histone-lysine N-methyltransferase EHMT2 (Homo sapiens) (UniProt Q96KQ7) (assay: qHTS Assay for Inhibitors of Histone Lysine Methyltransferase G9a). Details: G9a H3K9 monomethylation, AlphaScreen, 2 h; series mostly up to 59 µM; activity, negative = inhibition: at the top concentration.
How it was run: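 AlphaScreen read-out: biotin-H3K9 peptide (500 nM) methylation by 20 nM enzyme with 20 uM SAM, 2 h at room temperature after 15 min compound preincubation; anti-monomethyl H3K9 antibody plus donor/acceptor beads, 10 min dark.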
% is set by controls: 0 for no effect and ±100 for the full control effect; potency is the fitted concentration of half-maximal effect.
Note: nearly all actives have a fitted effect of over 75% in size.

Chain of Histone-lysine N-methyltransferase EHMT2 (Homo sapiens) (Q96KQ7 913-1193 limits assumed): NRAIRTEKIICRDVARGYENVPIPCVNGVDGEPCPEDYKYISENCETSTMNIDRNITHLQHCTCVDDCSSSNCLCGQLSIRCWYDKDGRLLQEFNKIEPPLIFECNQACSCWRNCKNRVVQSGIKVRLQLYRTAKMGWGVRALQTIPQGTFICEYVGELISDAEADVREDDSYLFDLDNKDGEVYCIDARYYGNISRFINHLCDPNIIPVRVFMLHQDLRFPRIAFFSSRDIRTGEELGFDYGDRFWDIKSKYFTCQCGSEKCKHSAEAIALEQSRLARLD

| Compound | activity, negative = inhibition | Potency |
| --- | --- | --- |
| Cc1ccc2oc(=O)c3cnn(CC(=O)NCc4ccccc4Cl)c3c2c1 | 11.1% |  |
| CCCCNC(=S)N/N=C1\CCCCc2ccccc21 | 21.8% |  |
| CCCC(=O)N(CCN1CCOCC1)c1nc2ccc(OCC)cc2s1 | 2.94% |  |
| CC1=C(C(=O)OCc2ccc(C)cc2)C(c2c(Cl)cccc2Cl)CC(=O)N1 (stereo not drawn) | 7.19% |  |
| CC1CCc2c(sc3nc4n(c(=O)c23)CCS4)C1 (stereo not drawn) |  | 50.1 µM (active) |
| Cc1ccc(S(=O)(=O)N2CCN(C(=O)c3ccc(-n4cncn4)c([N+](=O)[O-])c3)CC2)cc1 | -0.498% [at 12.7 µM] |  |
| O=C(COC(=O)c1ccccc1SCC(=O)N1CCCC1)Nc1ccccc1OC(F)F | 13.9% [at 0.501 µM] |  |
| COc1ccc(OC)c(NC(=O)CCN2CCC(C)CC2)c1 | -7.48% |  |
| O=S(=O)(c1ccc(Br)cc1)N1CCC(c2nc3ccccc3[nH]2)CC1 |  | 70.8 µM (active) |
| Cc1cc(C)c(S(=O)(=O)N2CCC(C(=O)OCc3c(C)noc3C)CC2)c(C)c1 | 5.16% |  |
| COc1ccccc1N1CCN(CC(=O)NCCc2ccc(S(N)(=O)=O)cc2)CC1 | 1.17% [at 102 µM] |  |
| O=C(CCC(=O)N1CCN(S(=O)(=O)c2ccccc2)CC1)NC1CCCc2ccccc21 (stereo not drawn) | 11.3% |  |
| Cc1cccc(C(=O)NCC(=O)OCC(=O)N2CC3(C)CC2CC(C)(C)C3)c1 (stereo not drawn) |  | 6.31 µM (active) |
| COC(=O)N1CCC2(CCCN(Cc3ccccc3OC)C2)CC1 | 2.95% [at 12.7 µM] |  |
| Cc1ccc2nc(N(CCN(C)C)C(=O)C3=COCCO3)sc2c1 |  | 79.4 µM (active) |
| CC1=CC(C)(C)NC(=S)N1c1ccccc1 | 13.4% [at 102 µM] |  |
| COc1ccc(-c2c3c(=O)n(C)c(=O)n(C)c3c3c(C)nc4ccccc4n23)cc1 | 7.67% |  |
| CCOc1ccc(S(=O)(=O)Nc2ccc(OC)nc2)cc1 | 20.7% [at 102 µM] |  |
| Cc1noc(C)c1COc1ccccc1C(=O)N(C)CC(=O)Nc1cccc(F)c1 | -4.12% [at 102 µM] |  |
| CCn1c(=O)c(=O)[nH]c2c(=O)oc3ccc(S(=O)(=O)Nc4ccc(OC)cc4)cc3c21 | -14% [at 102 µM] |  |
| COC(=O)[C@H](Cc1ccccc1)NC(=O)N1CC(C)OC(C)C1 (stereo partly drawn) | 10.9% [at 102 µM] |  |
| CNC(=O)C1CC(=O)N(c2ccc(OCC(=O)Nc3ccccc3C)cc2)C1 (stereo not drawn) | -6.25% [at 102 µM] |  |
| O=C(CCNS(=O)(=O)c1ccc(Br)cc1)NCC1CCCO1 (stereo not drawn) | 5.66% |  |
| CC(=O)N/C(=C\c1ccccc1)C(=O)OC(C)C(=O)N(C)c1ccccc1 (stereo not drawn) | 7.54% [at 102 µM] |  |

| Compound | activity, negative = inhibition | Potency |
| --- | --- | --- |
| COc1ccc(S(=O)(=O)N2CCCCC2)cc1C(=O)NC1CCS(=O)(=O)C1 (stereo not drawn) | -6.27% |  |
| O=S(=O)(Nc1ccc2nc(-c3ccco3)[nH]c2c1)c1ccccc1 |  | 31.6 µM (active) |
| COc1ccc(CCNC(=O)COC(=O)Cc2cccc(F)c2)cc1 | 5.11% [at 0.501 µM] |  |
| O=C1CCC(C(=O)N2CCN(c3ccccc3Cl)CC2)CN1CC1CCCCC1 (stereo not drawn) | 0.955% |  |
| CCn1c(CNC(=O)c2ccc(OC)c(OC)c2)nnc1SCC(=O)Nc1ccccc1 | 2.65% [at 102 µM] |  |
| CCN(C(=O)COC(=O)c1sccc1C)c1c(N)n(Cc2ccccc2)c(=O)[nH]c1=O | 4.77% [at 0.501 µM] |  |
| Cc1cccc(C)c1-n1ncc(C(=O)NCCCN2CCCCC2)c1C1CCN(C(=O)OC(C)(C)C)CC1 | -25% |  |
| CC(Nc1nc(C(F)(F)F)nc2ccccc12)c1cccs1 (stereo not drawn) | 94.6% [at 102 µM] |  |
| O=C1N/C(=C/c2cccn2-c2ccccc2)C(=O)N1c1cccc(Cl)c1 |  | 1 µM (active) |
| COc1ccc(NC(=O)c2ccc3oc(=O)c(S(=O)(=O)c4ccc(F)cc4)cc3c2)c(OC)c1 | -2.82% |  |
| COc1ccc(C(=O)Nc2nncs2)c(OC)c1 |  | 39.8 µM (active) |
| COc1cc(OC)cc(-c2nc3nc(C)c(CCC(=O)Nc4ccccc4)c(C)n3n2)c1 | -2.91% |  |
| CC(=O)c1cccc(NC(=O)CSc2nc3c(c(=O)[nH]2)CCC3)c1 | -8.01% |  |
| CSc1nc(-c2ccc(F)cc2)nc2c1Cc1c(CO)cnc(C)c1O2 | -2.18% |  |
| O=c1cc(CO)oc(C(Nc2cccc(C(F)(F)F)c2)c2ccccn2)c1O (stereo not drawn) |  | 1.26 µM (active) |
| CN(C)CCCNC(=S)NCc1ccc(Cl)cc1 | -7.32% |  |
| CN(CC(=O)Nc1cccc(F)c1)C(=O)C1=COCCO1 | 4.45% [at 102 µM] |  |
| COc1ccc(S(=O)(=O)N2CCCC(C(=O)N3CCN(C)CC3)C2)cc1C (stereo not drawn) | 3.75% |  |
| Cc1ccc(C)c(N2CCN(C(=O)Cn3ncn4cccc4c3=O)CC2)c1 | -1.09% [at 102 µM] |  |
| Cc1cccc(C(=O)N2CCc3c([nH]c4ccccc34)C2CC(C)C)n1 (stereo not drawn) | -45.6% [at 102 µM] |  |
| O=C(CSc1ccccc1)Nc1cccc(S(=O)(=O)N2CCCCC2)c1 | 14.6% [at 12.7 µM] |  |
| Cc1ccc(S(=O)(=O)CC(=O)Nc2sc(C)c(C)c2C(N)=O)cc1 | -22.4% [at 0.501 µM] |  |
| Cc1onc(-c2ccccc2)c1C(=O)NNC(=S)NC(=O)c1ccc(F)cc1 |  | 31.6 µM (active) |
| O=C(CN1CCN(c2ccccc2F)CC1)c1ccc2c(c1)OCO2 |  | 20 µM (active) |

| Compound | activity, negative = inhibition | Potency |
| --- | --- | --- |
| O=C(CS(=O)(=O)c1cccc2nsnc12)N1CCN(c2cccc(Cl)c2)CC1 | 4.58% |  |
| CCCCNC(=O)Cn1nc(C)c(S(=O)(=O)N2CCOCC2)c1C | 8.75% [at 12.7 µM] |  |
| CCCCn1c(=S)[nH]c2ncccc2c1=O | 17.8% [at 2.33 µM] |  |
| CC(C)(COC(=O)Nc1ccccc1)COC(=O)Nc1ccccc1 | -24.1% [at 2.33 µM] |  |
| Cc1cccc(N2C(=O)c3ccc(C(=O)Nc4cccc(C(=O)O)c4)cc3C2=O)c1 | -31.2% [at 102 µM] |  |
| CC(=O)c1ccc2c(c1)c1ccccc1n2CC(C)C | 85.8% [at 102 µM] |  |
| COc1cc(C(=O)N2CCN(c3ccc(Nc4ccc(C)cc4)nn3)CC2)cc(OC)c1OC | 0.11% |  |
| Cc1cccc(NC(=O)CSc2nnc(CNC(=O)c3cccc(C)c3)n2-c2ccccc2)c1 | -46.9% |  |
| COCCN(C(=O)COC(=O)Cc1cccc(OC)c1)c1c(N)n(Cc2ccccc2)c(=O)[nH]c1=O | -40.6% [at 102 µM] |  |
| Cc1ccc(C(=O)NCCc2nnc(SCC(=O)Nc3cccc(C(=O)O)c3)n2C)cc1 | 10.2% [at 0.501 µM] |  |
| COc1ccc(/C=N/NC(=O)c2ccncc2)cc1CN1CCCc2ccccc21 |  | 35.5 µM (active) |
| O=C1/C(=C\c2cccnc2)CN(Cc2ccccc2)C/C1=C\c1cccnc1 | -13.5% |  |
| COc1ccc(C2OC(=O)CC2C(=O)NC(C)C)cc1 (stereo not drawn) |  | 28.2 µM (active) |
| CCc1nc(Nc2ccc(NC(C)=O)cc2)c2oc3ccccc3c2n1 |  | 50.1 µM (active) |
| COC(=O)[C@@H](NC(=O)Nc1cc(Cl)ccc1C)C(C)C | 35.1% [at 102 µM] |  |
| CCN1C(=O)[C@H]2[C@@H](c3ccc(SC4CCCCC4)c(OC)c3)N[C@@](Cc3ccccc3)(C(=O)OC)[C@H]2C1=O | 20.9% [at 2.33 µM] |  |
| C#CCOc1ccc(/C=C2/C(=O)ON=C2C)cc1OCC |  | 39.8 µM (active) |
| Cc1ccc(COc2ccc(/C=N/NC(=O)CN3CCCCC3)cc2)cc1 | -11.8% [at 102 µM] |  |
| O=C(CN1CCN(c2ccccc2O)CC1)NC(=O)NCc1ccccc1 | -1.41% [at 12.7 µM] |  |
| COc1cccc(NC(=O)CN2CCN(c3nc(-c4cccc(OC)c4)cs3)CC2)c1 |  | 10 µM (active) |
| COc1ccccc1NC(=S)N1CCN(C(c2ccccc2)c2ccccc2)CC1 |  | 28.2 µM (active) |
| CCNC(=S)Nc1cccc(Cl)c1C | 19.4% |  |
| CCOC(=O)c1cc2c(=O)n3ccccc3nc2n(Cc2ccco2)c1=NC(=O)c1ccc(F)cc1 | 9.03% |  |
| Cc1cccc(Nc2cc(C)nc(-n3nc(C)cc3C)n2)c1 | 7.07% |  |

| Compound | activity, negative = inhibition | Potency |
| --- | --- | --- |
| CCc1ccccc1N(C)C(=O)C1CCCN(c2ncnc3onc(-c4ccc(F)cc4)c23)C1 (stereo not drawn) | -6.79% |  |
| Cc1ccc(S(=O)(=O)c2c(Nc3cccc(Cl)c3)sc(C(=O)c3ccc4c(c3)OCO4)c2N)cc1 | -12.4% |  |
| O=C(CSc1nc2nccnc2c(=O)n1CCc1c[nH]c2ccccc12)Nc1ccccc1F | -1.63% |  |
| CCCC(=O)Nc1nnc(-c2ccccc2)o1 |  | 39.8 µM (active) |
| CCc1ccc(-c2nn(-c3ccccc3C)cc2C(=O)N2CCN(C3CCS(=O)(=O)C3)CC2)cc1 (stereo not drawn) | 5.96% [at 12.7 µM] |  |
| CCOc1ccc(NC(=O)Cn2c(=O)n(CCCC(=O)NCc3ccc4c(c3)OCO4)c(=O)c3ccccc32)cc1 | -29.8% |  |
| Cc1ccc(-c2cn3c(n2)sc2cc(C(=O)NCc4cccs4)ccc23)c(C)c1 | 66.5% |  |
| Cn1c(SCC(=O)Nc2nccs2)nnc1-c1cccnc1 | -4.03% |  |
| COc1ccc(CC(=O)N/N=C(\C)c2ccccn2)cc1 | -5.58% |  |
| O=C(NCc1ccc2c(c1)OCO2)c1ccc(Cl)s1 | -27% [at 102 µM] |  |
| O=C(c1c(F)cccc1Cl)N1CCN(S(=O)(=O)c2ccc3c(c2)OCCCO3)CC1 | 30.5% [at 102 µM] |  |
| O=C(c1cccc([N+](=O)[O-])c1)N1CCN(C(=O)c2ccco2)CC1 | -8.6% [at 102 µM] |  |
| Cn1c(N)c(C(=O)COC(=O)/C=C/c2cccc(C(F)(F)F)c2)c(=O)n(C)c1=O | 28.8% [at 2.33 µM] |  |
| CCCCN1CC(c2nc3ccccc3n2CCCCOc2ccc(C)cc2C)CC1=O (stereo not drawn) | -41.5% |  |
| O=C(COc1coc(CN2CCN(c3ccccc3)CC2)cc1=O)Nc1ccccc1F | -28.5% [at 102 µM] |  |
| Cc1ccc(OCC(=O)Nc2nnc(-c3ccco3)s2)cc1 | -20.3% [at 102 µM] |  |
| O=C(CCc1nnc2ccc(NCc3ccco3)nn12)Nc1cc(F)ccc1F | -3.92% [at 102 µM] |  |
| CN(Cc1ccccc1)C(=O)CCS(=O)(=O)c1cc(Br)cc2c1N(C(=O)C1CC1)CC2 | -27.6% |  |
| Cc1ccc2nc(-c3ccc(Br)cc3)cn2c1 | -9% [at 102 µM] |  |
| Cc1ccc2[nH]cc(CCCN3C(=O)c4ccccc4C3=O)c2c1 |  | 44.7 µM (active) |
| C=CCOc1ccccc1/C=N/NC(=O)Cc1ccccc1 | -1.48% [at 0.501 µM] |  |
